An excerpt weighted towards active compounds, which were near 2.3% of everything screened.
GLD-1 RNA inh: GLD-1-TGE RNA interaction inhibition (C. elegans) | purified GLD-1 + fluorescein TGE RNA, fluorescence polarization | Q17339 | inhibition, % at 5.96 µM | 0.44% of 320,000 active | AID 2280;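 active = percent inhibition above a per-plate cutoff, the plate mean of test compounds plus 3 SD, cut at about 30% in these data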;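 note: 0% = DMSO wells with GLD-1 and probe and 100% = wells lacking GLD-1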
BCLXL inh: inhibitors of human Bcl-xL | inhibition, % at 10.9 µM | 0.7% of 320,000 active | Q07817 | AID 2129 | GST-Bcl-xL / FITC-Bim BH3 peptide fluorescence polarization;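 active = inhibition above the mean of all tested compounds plus 3 SD, cutoff set per campaign, cut at about 30% in these data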;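 note: 0% = DMSO wells and 100% = unlabeled Bim-BH3 peptide competitor; inhibitors lower millipolarization by displacing the labeled peptide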
Target sequence (Q07817 whole entry, looked up): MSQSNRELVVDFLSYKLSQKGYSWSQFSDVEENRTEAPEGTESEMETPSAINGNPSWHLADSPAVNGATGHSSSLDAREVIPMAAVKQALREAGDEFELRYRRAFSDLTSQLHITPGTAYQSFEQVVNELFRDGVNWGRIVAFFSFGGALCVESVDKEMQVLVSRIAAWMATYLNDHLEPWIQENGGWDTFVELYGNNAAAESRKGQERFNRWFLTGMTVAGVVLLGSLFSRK
Mcl1-Noxa inh: Mcl-1/Noxa interaction inhibition; AID 1022; inhibition, % at 21.7 µM; TR-FRET Mcl-1/Noxa peptide binding, 2 h; 1.5% of 220,000 active;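 active = compounds that cut the protein-peptide binding signal by more than 50% relative to plate controls in a single-dose test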;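 note: His-tagged Mcl-1 with rhodamine Noxa BH3 peptide and terbium anti-His antibody; 0% = Mcl-1 plus Noxa peptide wells and 100% = peptide-only wells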
Target sequence (Q07820 whole entry, looked up): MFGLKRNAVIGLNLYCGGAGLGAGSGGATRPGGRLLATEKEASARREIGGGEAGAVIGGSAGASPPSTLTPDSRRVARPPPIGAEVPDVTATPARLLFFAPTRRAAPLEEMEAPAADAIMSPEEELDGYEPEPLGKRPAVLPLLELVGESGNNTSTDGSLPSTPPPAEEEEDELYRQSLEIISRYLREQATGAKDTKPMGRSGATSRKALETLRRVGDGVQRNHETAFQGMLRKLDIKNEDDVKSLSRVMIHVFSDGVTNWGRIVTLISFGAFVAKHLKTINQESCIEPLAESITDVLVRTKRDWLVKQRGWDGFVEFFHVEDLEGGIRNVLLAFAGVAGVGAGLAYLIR
MCL1 BIM primary: MCL1-BIM-BH3 interaction inhibition (human) | GST-MCL1 / FITC-Bim-BH3 fluorescence polarization | Q07820 | inhibition, % at 10.9 µM | 0.68% of 320,000 active;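 active = inhibition above the mean inhibition of all tested compounds plus 3 SD, set per campaign, cut at about 40% in these data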;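 note: 0% = DMSO wells and 100% = unlabeled Bim-BH3 peptide control; higher means more loss of mP so more displacement of Bim peptide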
Mcl1-Bid inh: Mcl-1/Bid interaction inhibition; Q07820; TR-FRET Mcl-1/Bid-Dy647 peptide binding, 1536-well; inhibition, % at 21.7 µM; 0.97% of 220,000 active; AID 1021;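 active = compounds that cut the binding signal by more than half at the single screening dose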;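 note: His-tagged Mcl-1 with europium anti-His antibody binding Bid BH3 peptide; 0% = Mcl-1 plus peptide wells and 100% = peptide-only wells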
Mcl-1 Bim block: inhibitors of Bim-Mcl-1 interaction, human; Bead-based flow cytometry, Bim peptide-Mcl-1 binding; inhibition, % at 10 µM; 0.1% of 190,000 active; AID 1009; in the data active = inhibition above about 40%;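 note: 0% = no compound tracer wells and 100% = peptide blocker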
BCLXL inh confirm: counter-screen for MCL1 inhibitors: confirmation of human Bcl-xL inhibitors. shares compounds with MCL1 BIM primary. inhibition, % at 10.9 µM. GST-Bcl-xL / FITC-Bim BH3 peptide FP binding. 54% of 1,700 active;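 active = inhibition above a cutoff equal to the mean inhibition of all tested compounds plus 3 SD, cut at about 30% in these data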;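 note: 0% = DMSO wells and 100% = unlabeled Bim BH3 control peptide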
MCL1 BIM confirm: confirmation of human MCL1 and BIM-BH3 interaction inhibitors | shares compounds with MCL1 BIM primary | GST-MCL1 / FITC-Bim-BH3 fluorescence polarization | inhibition, % at 10.9 µM | 61% of 1,700 active;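 active = inhibition above the average of all tested compounds plus 3 SD, cut at about 40% in these data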;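 note: 0% = DMSO wells and 100% = unlabeled Bim-BH3 control peptide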
Starred values were filed as active, the others as inactive; · = no result given; + = active, no number.

SMILES	GLD-1 RNA inh	BCLXL inh	Mcl1-Noxa inh	MCL1 BIM primary	Mcl1-Bid inh	Mcl-1 Bim block	BCLXL inh confirm	MCL1 BIM confirm
COC(=O)CCC(=O)OC1(C)C(=O)C2=COC(c3ccc(OC)cc3)=CC2=C(Br)C1=O (configuration not stated)	16	33*	50*	56*	-41	·	32*	57*
N#Cc1c(-c2cccnc2)c2c([nH]c1=S)CCCC2	6	-1	46	-4	-41	1	·	·
COc1ccc(NC(=O)c2cc(S(=O)(=O)N3CCCC3)c[nH]2)cc1	3	3	·	108*	·	·	13	10
CCCCN(C(=O)c1cc(-c2ccco2)nc2ccccc12)c1c(N)n(CCCC)c(=O)[nH]c1=O	15	21	·	45*	·	·	17	31
CCN(CC)c1nc2cc(C)ccc2cc1/C=C(\C#N)C(N)=O	-8	-6	0	-27	-22	0	·	·
COC(=O)c1ccc(NS(=O)(=O)c2cc(-c3cc(C)no3)ccc2OC)cc1	-2	-1	·	-1	·	·	·	·
Cc1cccc(Cn2c(N3CCN(C)CC3)nc3c2c(=O)[nH]c(=O)n3C)c1	7	0	·	1	·	·	·	·
Oc1ccc(N=C/C=C/c2cccc(Br)c2)cc1-c1nc2ccccc2s1	22	36*	62*	50*	-69	-2	18	18
COc1ccc(NC(=O)[C@H](C)NC(=O)[C@@H]2Cc3ccccc3CN2C(=O)OC(C)(C)C)cc1	9	2	·	-1	·	·	·	·
O=C(O)C1Nc2c(Cl)cc(Cl)cc2C2C=CCC12 (configuration not stated)	2	85*	·	105*	·	·	52*	91*
Cc1ccc(C)c(NC(=S)N2CCC(NC(=O)c3cccc(F)c3)CC2)c1	-9	1	·	8	·	·	·	·
CCC1(c2ccccc2)NC(=O)N(CC(=O)Nc2ccc(OC)nc2)C1=O (configuration not stated)	124*	167*	·	+	·	·	168*	+
COc1cccc(/C=c2\s/c(=C\C(=O)C(C)(C)C)[nH]c2=O)c1	-4	-1	30	-2	-8	0	·	·
CC(=O)c1ccc(NC(=O)c2ccc3nc(-c4ccco4)c(-c4ccco4)nc3c2)cc1	13	39*	101*	80*	97*	10	36*	81*
CCCn1c(N)c(C(=O)CN(C)CC(=O)Nc2ccccc2C(F)(F)F)c(=O)[nH]c1=O	-2	6	·	4	·	·	·	·
CCC(=O)NCc1cc(-c2nn(C)c(=O)c3ccccc23)ccc1C	1	5	5	3	5	-2	·	·
COc1ccc(C(C)=O)cc1COC(=O)c1c(C)noc1C	0	1	21	-5	2	0	·	·
O=C(Cn1c(=O)n(Cc2ccco2)c(=O)c2c3c(sc21)CCCCC3)c1ccccc1	-11	26	41	43*	-18	-4	20	32
O=C(N/N=C/c1ccc(-c2ccccc2C(=O)O)o1)c1cccs1	6	28	79*	71*	0	2	40*	73*
O=C(O)c1ccc(S(=O)(=O)c2ccc([N+](=O)[O-])cc2[N+](=O)[O-])cc1	-4	7	·	9	·	·	·	·
COc1cc(NC(=O)C/C(C)=N/NC(=O)Cc2ccc(Cl)cc2)c(OC)cc1Cl	0	3	11	8	-26	0	·	·
Nc1cc(C(=O)O)c(N)c2c1C(=O)c1ccccc1C2=O	112*	155*	96*	180*	-86	·	161*	195*
O=C(NCC1CCCO1)c1cc(-c2ccco2)nc2ccccc12 (configuration not stated)	39*	55*	42	67*	-53	2	12	24
CCC(CC)C(=O)Nc1cccc(C(=O)Nc2ccc(S(N)(=O)=O)cc2)c1	2	1	-1	0	-39	0	·	·
COc1ccccc1CCc1nnc(CCC(=O)NCCCOc2cccnc2)o1	9	5	-1	12	-23	-1	·	·
SMILES	GLD-1 RNA inh	BCLXL inh	Mcl1-Noxa inh	MCL1 BIM primary	Mcl1-Bid inh	Mcl-1 Bim block	BCLXL inh confirm	MCL1 BIM confirm
Cc1nc2nc[nH]n2c(=O)c1NS(=O)(=O)c1ccc(F)cc1	2	8	25	2	1	0	·	·
O=c1oc2ccc3ccccc3c2cc1-c1nnc(-c2ccccc2)o1	-4	6	38	3	20	0	·	·
CNc1ccccc(C(=O)/C=C/c2ccccc2OC)c1=O	5	24	63*	41*	-99	3	29	62*
CC(C)(C)OC(=O)NC(Cc1ccccc1)C(=O)N1CCC(C(=O)NCC(=O)Nc2ccc(F)cc2)CC1 (configuration not stated)	57*	105*	·	122*	·	·	111*	141*
CSc1ccc(C2C(C#N)=C(N)Oc3cc4c(cc32)OCO4)cc1 (configuration not stated)	-1	7	10	43*	-24	0	3	7
CCc1nc2oc3cc(OC)ccc3c(=O)c2c(=O)n1Cc1ccccc1	-1	3	9	-2	28	-7	·	·
O/C=c1\ccc2cccc3nc(C(F)(F)F)nc1c23	37*	86*	·	94*	·	·	118*	133*
CCOC(=O)CSc1ccc2ccccc2n1	3	8	0	3	-15	0	·	·
COCCCn1c(=NC(C)=O)c(C#N)cc2c(=O)n3cccc(C)c3nc21	1	18	7	26	-26	·	·	·
O=C(COC(=O)CCC(=O)c1cccs1)NC1CC1	1	-5	8	-5	-27	-1	·	·
Cc1ccccc1C1C(C#N)=C2N=C(N)c3c(sc4c3CCCCC4)N2C2=C1C(=O)CC(C)(C)C2 (configuration not stated)	48*	55*	-125	54*	-147	2	39*	51*
CCc1ccc(S(=O)(=O)Nc2ccc(O)c3c(=O)cc(-c4ccccc4Cl)oc23)cc1	6	5	1	0	-15	·	·	·
Cc1cc(C)cc(-n2ccn(CC(=O)NCCc3ccccc3)c(=O)c2=O)c1	3	3	·	10	·	·	·	·
O=C(O)c1ccc(-c2ccc(/C=c3/sc4nc5ccccc5n4c3=O)o2)cc1Cl	-7	14	·	40*	·	·	-13	-21
Cc1ccc(-n2cc(CN3CCCN(C=O)CC3)c(-c3ccc(F)cc3)n2)cc1	7	3	12	4	12	-6	·	·
